Results: PubChem BioAssay
Activity calls are given as the source filed them.

Tests used:
[1] = binders of probe aFSTL3 on microarray, primary screen, stem cell growth factor project, biochemical, small-molecule microarray, fluorescence 635/667 (AID 1064); details: higher = more signal;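 further: measures binding of the biotinylated anti-FSTL3 antibody to printed compounds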
[2] = binders from COS7 lysate, DM2A8 probe, primary screen, torsin A project, cell lysate, small-molecule microarray, fluorescence 635/667 (AID 1065); details: higher = more signal, COS7 lysate expressing mutant human TOR1A
[3] = binders of probe aFGF2 on microarray, primary screen, stem cell growth factor project, biochemical, small-molecule microarray, fluorescence 635/667 (AID 1067); details: higher = more signal;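 further: measures binding of biotinylated aFGF2 protein to printed compounds on slides; z-score merges feature fluorescence and signal-to-noise across triplicate slides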
[4] = binders of probe aFGF10 on microarray, primary screen, stem cell growth factor project, biochemical, small-molecule microarray, fluorescence 635/667 (AID 1071); details: higher = more signal;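 further: score merges 667 nm spot intensity and signal to noise from triplicate slides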
[5] = biological target: Neurogenic locus notch homolog protein 2 (Homo sapiens) (UniProt Q04721); assay: Notch2 binders on small-molecule microarrays, primary screen, biochemical, small-molecule microarray, 635 nm fluorescence, stem cell growth factors (AID 1073); details: Notch2 binding, higher = more signal
[6] = biological target: Pro-neuregulin-1, membrane-bound isoform (Homo sapiens) (UniProt Q02297); assay: NRG1 binders on small-molecule microarrays, primary screen, psychiatric disease protein project, biochemical, small-molecule microarray, fluorescence 635/667 (AID 1075); details: NRG1 binding, 635 nm fluorescence, higher = more signal;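 further: score combines 667 nm spot fluorescence with signal to noise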
[7] = tested on: Neuregulin-1 EGF-like domain; assay: binders of neuregulin-1 EGF-like domain, primary screen, biochemical, small-molecule microarray, 635 nm fluorescence (AID 1081); details: small-molecule microarray binding, higher = more signal;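 further: binding of the protein to compounds printed on small-molecule microarray slides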
[8] = FRG1 promoter luciferase signal modulators, primary screen, FRG1 inhibition for FSHD, cell-based, C2C12 myotubes, firefly/Renilla luciferase, luminescence (AID 1084); details: higher = more signal, called active from +8 up or from −8 down
[9] = binders of probe aFST on microarray, primary screen, stem cell growth factor project, biochemical, small-molecule microarray, fluorescence 635/667 (AID 1086); details: higher = more signal;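 further: score merges 667 nm fluorescence with signal-to-noise of each printed compound spot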
[10] = binders of probe aHhip on microarray, primary screen, stem cell growth factor project, biochemical, small-molecule microarray, fluorescence 635/667 (AID 1087); details: higher = more signal;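 further: score merges spot fluorescence at 667nm with spot signal to noise ratio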

Chain of Pro-neuregulin-1, membrane-bound isoform (Homo sapiens) (Q02297 whole entry, looked up, the tested form may be a part, canonical isoform): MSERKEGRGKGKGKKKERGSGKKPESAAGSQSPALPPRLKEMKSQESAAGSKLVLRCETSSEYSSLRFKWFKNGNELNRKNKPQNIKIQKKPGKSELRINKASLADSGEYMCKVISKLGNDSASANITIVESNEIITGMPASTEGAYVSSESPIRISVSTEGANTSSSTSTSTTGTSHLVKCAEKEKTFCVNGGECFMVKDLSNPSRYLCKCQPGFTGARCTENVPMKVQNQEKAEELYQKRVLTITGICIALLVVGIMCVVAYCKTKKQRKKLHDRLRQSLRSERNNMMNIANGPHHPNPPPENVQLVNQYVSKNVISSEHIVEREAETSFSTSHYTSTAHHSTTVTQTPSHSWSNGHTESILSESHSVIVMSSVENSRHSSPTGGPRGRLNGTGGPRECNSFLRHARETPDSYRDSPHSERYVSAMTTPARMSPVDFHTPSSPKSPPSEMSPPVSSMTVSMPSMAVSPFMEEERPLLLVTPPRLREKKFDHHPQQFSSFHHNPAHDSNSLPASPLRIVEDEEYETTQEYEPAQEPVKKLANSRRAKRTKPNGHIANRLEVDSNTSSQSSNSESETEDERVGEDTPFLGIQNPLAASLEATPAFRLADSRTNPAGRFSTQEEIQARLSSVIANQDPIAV
Chain of Neurogenic locus notch homolog protein 2 (Homo sapiens) (Q04721 whole entry, looked up, canonical isoform): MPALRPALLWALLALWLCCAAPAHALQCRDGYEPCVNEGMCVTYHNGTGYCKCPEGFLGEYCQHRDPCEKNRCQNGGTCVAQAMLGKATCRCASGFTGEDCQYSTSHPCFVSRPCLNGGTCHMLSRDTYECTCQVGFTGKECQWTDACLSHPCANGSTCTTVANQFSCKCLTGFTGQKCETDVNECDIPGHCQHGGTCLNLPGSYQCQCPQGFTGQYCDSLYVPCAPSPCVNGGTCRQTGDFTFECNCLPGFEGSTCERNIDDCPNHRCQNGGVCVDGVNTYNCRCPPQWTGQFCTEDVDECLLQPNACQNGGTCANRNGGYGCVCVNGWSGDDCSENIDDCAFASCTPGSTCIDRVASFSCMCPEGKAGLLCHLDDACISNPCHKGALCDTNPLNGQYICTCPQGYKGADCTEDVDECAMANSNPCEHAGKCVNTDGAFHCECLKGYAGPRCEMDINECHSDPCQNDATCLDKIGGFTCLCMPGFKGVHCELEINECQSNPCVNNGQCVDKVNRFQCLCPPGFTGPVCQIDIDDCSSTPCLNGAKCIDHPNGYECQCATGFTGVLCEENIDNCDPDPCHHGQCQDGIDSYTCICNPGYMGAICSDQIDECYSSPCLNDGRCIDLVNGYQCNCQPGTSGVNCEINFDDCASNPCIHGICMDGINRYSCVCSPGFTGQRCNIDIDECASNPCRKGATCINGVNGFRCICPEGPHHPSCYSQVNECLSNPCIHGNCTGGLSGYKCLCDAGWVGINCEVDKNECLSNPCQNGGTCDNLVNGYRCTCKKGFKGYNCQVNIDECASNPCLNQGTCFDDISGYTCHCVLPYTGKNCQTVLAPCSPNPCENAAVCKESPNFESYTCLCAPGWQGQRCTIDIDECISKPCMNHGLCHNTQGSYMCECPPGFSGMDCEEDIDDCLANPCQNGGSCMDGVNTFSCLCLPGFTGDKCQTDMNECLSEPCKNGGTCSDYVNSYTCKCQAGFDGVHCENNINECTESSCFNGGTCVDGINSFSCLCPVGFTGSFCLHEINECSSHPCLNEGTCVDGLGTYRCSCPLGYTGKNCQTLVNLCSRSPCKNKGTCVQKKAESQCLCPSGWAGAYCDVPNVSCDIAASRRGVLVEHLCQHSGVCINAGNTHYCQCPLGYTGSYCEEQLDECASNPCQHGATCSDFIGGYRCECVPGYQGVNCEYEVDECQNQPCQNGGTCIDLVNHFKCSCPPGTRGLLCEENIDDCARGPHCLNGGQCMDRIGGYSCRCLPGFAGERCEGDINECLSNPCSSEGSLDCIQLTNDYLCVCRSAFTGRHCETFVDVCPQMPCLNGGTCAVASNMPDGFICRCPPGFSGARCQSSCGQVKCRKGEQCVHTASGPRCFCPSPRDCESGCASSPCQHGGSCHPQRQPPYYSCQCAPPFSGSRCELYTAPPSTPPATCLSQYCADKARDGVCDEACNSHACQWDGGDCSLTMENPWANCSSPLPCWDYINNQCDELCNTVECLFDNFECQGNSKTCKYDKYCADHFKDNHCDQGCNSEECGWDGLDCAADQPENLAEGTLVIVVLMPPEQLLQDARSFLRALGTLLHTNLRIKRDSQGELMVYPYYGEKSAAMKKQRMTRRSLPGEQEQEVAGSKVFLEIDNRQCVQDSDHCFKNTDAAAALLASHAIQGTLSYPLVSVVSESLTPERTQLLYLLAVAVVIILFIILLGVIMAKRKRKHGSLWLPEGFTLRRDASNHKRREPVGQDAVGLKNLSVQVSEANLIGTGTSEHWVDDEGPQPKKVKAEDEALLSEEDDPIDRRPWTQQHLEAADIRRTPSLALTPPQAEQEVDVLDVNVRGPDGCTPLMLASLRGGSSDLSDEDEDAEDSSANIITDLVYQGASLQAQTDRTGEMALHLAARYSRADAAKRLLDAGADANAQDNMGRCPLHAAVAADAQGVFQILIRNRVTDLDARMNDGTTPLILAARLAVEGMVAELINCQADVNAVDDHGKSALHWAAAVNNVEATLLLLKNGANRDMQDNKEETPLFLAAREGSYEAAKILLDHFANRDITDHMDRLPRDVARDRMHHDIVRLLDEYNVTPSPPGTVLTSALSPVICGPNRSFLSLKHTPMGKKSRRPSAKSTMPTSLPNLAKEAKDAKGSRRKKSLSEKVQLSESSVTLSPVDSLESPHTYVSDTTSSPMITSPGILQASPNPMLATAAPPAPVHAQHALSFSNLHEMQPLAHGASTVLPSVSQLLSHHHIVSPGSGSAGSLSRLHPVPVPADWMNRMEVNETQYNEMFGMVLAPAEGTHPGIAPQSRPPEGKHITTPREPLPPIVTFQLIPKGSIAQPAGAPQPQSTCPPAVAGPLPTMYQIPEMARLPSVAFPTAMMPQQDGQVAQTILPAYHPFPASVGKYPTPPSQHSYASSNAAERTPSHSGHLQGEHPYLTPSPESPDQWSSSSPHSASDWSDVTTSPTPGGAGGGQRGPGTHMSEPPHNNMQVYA

Row | SMILES | composite z-score [1] | composite z-score [2] | composite z-score [3] | composite z-score [4] | composite z-score [5] | composite z-score [6] | composite z-score [7] | z-score [8] | composite z-score [9] | composite z-score [10]
1 | CC(C)(C)OC(=O)CC[C@]1(C(=O)N2CCOCC2)N=C(c2ccc(OCCCO)cc2)O[C@H]1c1ccccc1N=[N+]=[N-] | 0.594 | 0.838 | 0.0376 | 0.402 | 1.48 | 1.63 | 1.28 | 1.71 (inactive) | 1.06 | 0.0515
2 | COCC(=C=CC[C@@H](O)c1cccc(OCCO)c1)C[C@@H](O)c1ccccn1 | -0.19 | 0.0883 | -0.0707 | 0.338 | -0.17 | 1.11 | 1.3 | 0.93 (inactive) | -0.27 | 0.176
3 | CC(C)NC(=O)[C@@H]1c2ccccc2C(=O)N(C2Cc3ccccc3C2)[C@H]1c1ccc(CO)cc1 | 0.351 | 0.329 | -0.0234 | 0.0799 | 0.526 | 0.634 | 0.998 | -0.943 (inactive) | 0.148 | -0.131
4 | CCCCCCc1nc(-c2cc(C)c(OC)c(C)c2)cc2c1[Si](C(C)C)(C(C)C)OC2 | 0.0546 | -0.375 | -0.0507 | -0.278 | -0.274 | -0.405 | -0.449 | 0.515 (inactive) | -0.272 | 0.35
5 | CC[C@@H]1C=C(C(=O)O)[C@H](c2ccc(Br)cc2)N1S(=O)(=O)c1ccc(C)cc1 | 0.191 | 0.0963 | 0.0746 | 0.638 | 1.26 | 1.93 | 0.503 | -1.18 (inactive) | 0.614 | 0.141
6 | CNS(=O)(=O)c1ccc(C)cc1 | -0.366 | 0.182 | -0.14 | 0.248 | 0.192 | -0.0687 | 0.314 | -0.443 (inactive) | 0.209 | -0.0346
7 | C=CCOC(=O)[C@H]1[C@@H]2C(=O)O[C@@H](c3ccccc3)[C@@H](c3ccccc3)N2[C@@H](c2ccc(OCCOC(=O)[C@@H]3C[C@@H]4C(=O)N[C@@H](CC(C)C)C(=O)N4[C@@H]3c3ccc(O)cc3)cc2)[C@]12C(=O)Nc1ccccc12 | -0.254 | 0.479 | 0.0056 | 0.649 | 0.85 | 1.02 | 1.2 | 0.631 (inactive) | 0.0922 | 0.0201
8 | C=C(COC)/C(=C/C[C@@H](OC(=O)c1ccncc1)c1ccc(CO)o1)c1cc(C(=O)OC)ccc1OC | -0.496 | 0.699 | -0.0451 | 0.833 | 1.38 | 0.97 | 1.26 | -1.38 (inactive) | 0.458 | -0.0994
9 | [N-]=[N+]=NCc1ccccc1[C@@H]1OC(c2ccc(OCCCO)cc2)=N[C@]1(Cc1ccccc1)C(=O)NCC(O)CO (stereo not given in full) | 0.798 | 0.42 | 0.126 | 0.343 | -0.119 | 1.84 | 1.2 | -0.339 (inactive) | 0.421 | 0.132
10 | COC(=O)[C@@]1(Cc2ccc(OC)cc2)[C@H]2c3cc(C(=O)N4CCCC4)n(Cc4ccc(C)c(F)c4F)c3C[C@H]2CN1C(=O)c1ccccc1 | 0.77 | -0.5 | 0.176 | 0.78 | 1.77 | 1.65 | 1.31 | 0.352 (inactive) | 1.78 | 2.12
11 | C=C(COC)/C(=C/C[C@H](OC(C)=O)c1ccc(CO)o1)c1cc(C(=O)OC)ccc1OC | -0.113 | 0.183 | -0.129 | 0.779 | -0.925 | 0.0136 | 0.7 | 0.0728 (inactive) | -0.0787 | 0.0749
12 | CCOC(=O)C1=C[C@@H](C(C)(C)C)N(S(=O)(=O)c2ccc(C)cc2)[C@H]1c1ccc(F)cc1 | -0.272 | 0.59 | 0.0434 | 0.619 | 1.59 | -0.11 | 0.69 | -0.705 (inactive) | 1.05 | -0.0324
13 | NC(=O)NCC#Cc1ccc2c(c1)[C@]1(C(=O)N2)[C@H](C(N)=O)[C@H]2C(=O)O[C@H](c3ccccc3)[C@H](c3ccccc3)N2[C@@H]1c1ccc(O)cc1 | 1.41 | -0.0275 | -0.0413 | -0.166 | -0.723 | 1.14 | -0.22 | -0.0861 (inactive) | 0.752 | 1.15
14 | NC(=O)NCC#Cc1ccc2c(c1)[C@]1(C(=O)N2)[C@H](c2ccccc2OCCO)N2[C@H](c3ccccc3)[C@H](c3ccccc3)OC(=O)[C@H]2[C@@H]1C(=O)Nc1nc2ccccc2s1 | -0.108 | -0.354 | -0.016 | 0.268 | 0.295 | 0.756 | 0.176 | 0.169 (inactive) | 0.617 | -0.0296
15 | CN1C(=O)C2C=CC(C(O)c3ccccc3)N(N(c3ccccc3)c3ccccc3)C2C1=O (stereo not given) | -0.034 | 0.287 | 0.0561 | 0.332 | 0.924 | 0.647 | 0.553 | 0.815 (inactive) | 0.474 | 0.245
16 | O=C(NC1CC1)[C@@H]1c2ccccc2C(=O)N(Cc2ccccc2Cl)[C@H]1c1ccc(CO)cc1 | -0.255 | 0.256 | -0.104 | 0.486 | 0.532 | 0.93 | 1.32 | -2.22 (inactive) | 0.882 | -0.15
17 | O=C(CS)NCCCCCCNC(=O)[C@@H]1C[C@@H]2C(=O)NCC(=O)N2[C@@H]1c1cccc(OCCO)c1 | 0.35 | 0.024 | -0.0768 | -0.294 | -0.599 | 0.668 | 1.46 | 0.688 (inactive) | -0.528 | -0.274
18 | CCC(CC)C(O)C1C=CC2C(=O)NC(=O)C2N1Nc1ccccn1 (stereo not given) | -0.164 | 0.247 | 0.0119 | 0.368 | 0.795 | 0.675 | 1.12 | 0.32 (inactive) | 0.305 | 0.0139
19 | CCCC=C(CCC)[C@@H](NC(=O)c1cccs1)c1ccc(C(F)(F)F)cc1 | 0.251 | 0.654 | -0.0515 | 0.383 | 1.43 | 0.393 | 0.729 | 2.26 (inactive) | 1.46 | -0.132
20 | COC(=O)[C@@]1(Cc2ccccc2)[C@H]2c3cc(C(=O)N4CCCC4)n(Cc4ccc(S(C)(=O)=O)cc4)c3C[C@H]2CN1C(=O)c1ccccc1 | 1 | 0.0844 | 0.371 | -0.0015 | 1.68 | 1.66 | 1.31 | 1.45 (inactive) | 1.23 | 0.939
21 | CC(C)=CCN[C@H](CO)c1ccccc1 | -0.122 | -0.428 | -0.0732 | 0.897 | 0.794 | -0.419 | 0.249 | 1.07 (inactive) | -0.0489 | 0.0129
22 | C=CCN1C(=O)[C@]2(O[C@H](CCn3cc([C@H](O)c4ccccc4)nn3)[C@@H]([Si](C)(C)c3ccc(OC)cc3)[C@@H]2C)c2cc(N3CCC3=O)ccc21 | -0.0453 | 0.334 | 0.0087 | 0.679 | -0.255 | 1.9 | 1.14 | -1.43 (inactive) | -0.282 | 0.0505
23 | O=C1C2C=CC(C(O)CCc3ccccc3)N(Nc3ccccc3F)C2C(=O)N1c1ccccc1 (stereo not given) | -0.114 | 0.203 | 0.179 | 0.763 | 1.68 | 0.572 | 1.15 | 0.957 (inactive) | 1.16 | -0.191
24 | CCOC(=O)C[C@H]1[C@H](OC(=O)c2ccc(-c3ccccc3)cc2)[C@@H](NC(=O)Cc2ccc(OC)cc2)c2cc(OCCCO)ccc2N1C(=O)c1ccccc1 | -0.0117 | -0.354 | -0.0316 | 0.23 | 0.255 | 0.176 | 0.3 | -0.831 (inactive) | 0.376 | -0.0391
25 | CO[C@H]1O[C@H](CO)[C@@H](OC(=O)Nc2cccc(F)c2)[C@H](OC(=O)Nc2ccccc2)[C@@H]1OC(=O)Nc1ccccc1 | -0.139 | 0.995 | 0.185 | 1.17 | 1.51 | 1.51 | 1.19 | 1.17 (inactive) | 0.7 | -0.137
26 | O=C(c1ccccc1)N1C(=O)[C@@]2(Cc3ccccc31)N=C(c1ccc(OCCCO)cc1)O[C@H]2c1ccccc1 | 0.77 | 0.686 | 0.15 | 0.663 | 1.17 | 1.57 | 1.39 | -2.91 (inactive) | 1.01 | 0.364
27 | CCCC[C@@H]1C[C@H]1[C@@H](NC(=O)C(C)(C)C)c1ccc(C(F)(F)F)cc1 | 1.54 | 0.466 | -0.0785 | -0.38 | -1.36 | 0.669 | 0.55 | -0.571 (inactive) | -0.347 | 0.235
28 | CN(C)C(=O)[C@]1(Cc2ccccc2N=[N+]=[N-])N=C(c2ccc(OCCCO)cc2)O[C@@H]1c1ccccc1N=[N+]=[N-] | 0.0009 | 0.827 | 0.0155 | 0.183 | 1.47 | 1.01 | 1.26 | -1.74 (inactive) | 1.15 | 0.0373
